Bioassay records as filed in PubChem BioAssay.
Most compounds without a hit are left out; they make up all but 1.4% or so of the library.
MIN6 prolif-1 = MIN6 beta-cell proliferation induction | MIN6 cells proliferation, ATPlite luminescence, 48 h; cells starved in 0.2% serum; 100% = growth in 10% serum | 0.29% of 330,000 active | proliferation, % at 10 µM;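 active = compounds whose signal lies at least 3.5 SD above the mean of all wells on their plate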
OPRM1-OPRD1 inv = inverse agonist of human OPRM1-OPRD1 heterodimerization. P35372+P41143. cell-based MOR-DOR heterodimer luminescence, inverse agonism. inhibition, % at 9.3 µM. 0.21% of 340,000 active; in the data active = inhibition above about 22%, passing the limit was not always enough
MOR-DOR ag = OPRM1-OPRD1 heterodimerization agonism. AID 504326. 0.3% of 340,000 active. P35372+P41143. activation, % at 9.3 µM. cells, luminescence; in the data active = activation above about 18%
HTR5A inv ctr = counter-screen for OPRM1-OPRD1 inverse agonists: human HTR5A inverse agonism | HTR5A cell line, luminescence | P47898 | inhibition, % at 9.3 µM | 0.083% of 340,000 active; in the data active = inhibition mostly above about 23%, no sharp cut-off; inactive = mostly below about 18%
p-CIP stab down = lowers stability of the mouse p/CIP coactivator protein; Q05BA5; F442A p/CIP-EGFP cells, EGFP fluorescence, 16 h; decrease of EGFP signal, % at 10 µM; 0.01% of 290,000 active; AID 1984;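 active = EGFP signal decrease of at least 30% at 10 µM or well 3 SD below plate mean, unless failing retest; inactive = the rest, including hits failing retest or dose response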
HTR5A ag ctr = activates human HTR5A in OPRM1-OPRD1 agonist counter-screen | P47898 | HTR5A agonist assay, luminescence, cell-based | activation, % at 9.3 µM | 0.61% of 340,000 active; in the data active = activation mostly above about 9.5%, no sharp cut-off; inactive = mostly below about 7.6%
MIN6 prolif-2 = confirmation of inducers of beta-cell replication in MIN6 cells | MIN6 beta-cell proliferation, ATPlite luminescence, 48 h; cells kept in 0.2% serum; scaled between 0.2% and 10% serum | 920 tested, under 10 active | shares compounds with MIN6 prolif-1 | AID 463095 | proliferation increase, % at 50 µM;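 active = proliferation increase above 40% at any of the four tested concentrations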
Hits are given with their value.

Results for CCc1cc2c(C)ccc(C)c2nc1SCC(=O)Nc1cc(C)on1 ?
MIN6 prolif-1: inactive; OPRM1-OPRD1 inv: inactive; MOR-DOR ag: inactive; HTR5A inv ctr: inactive; p-CIP stab down: inactive; HTR5A ag ctr: inactive

What do the screens show for `O=C(COc1ccc(Br)cc1CO)Nc1ccc(S(=O)(=O)N2CCCCC2)cc1`?
MIN6 prolif-1: inactive; OPRM1-OPRD1 inv: inactive; MOR-DOR ag: inactive; HTR5A inv ctr: inactive; HTR5A ag ctr: inactive

How did Cc1[nH][nH]c(=O)c1C(c1c(C)[nH][nH]c1=O)c1cn(Cc2ccc(Cl)c(Cl)c2)c2ccccc12 do in these assays?
OPRM1-OPRD1 inv: inactive; MOR-DOR ag: inactive; HTR5A inv ctr: inactive; p-CIP stab down: inactive; HTR5A ag ctr: inactive

How did OCC[C@H]1C[C@@H](O)[C@H](O)[C@]2(OCc3ccccc32)O1 do in these assays?
MIN6 prolif-1: inactive; OPRM1-OPRD1 inv: inactive; MOR-DOR ag: inactive; HTR5A inv ctr: inactive; HTR5A ag ctr: inactive

What do the screens show for `Cc1nc(N2CCCCC2)c2sc(=S)n(C)c2n1`?
MIN6 prolif-1: 8.9; OPRM1-OPRD1 inv: inactive; MOR-DOR ag: inactive; HTR5A inv ctr: inactive; p-CIP stab down: inactive; HTR5A ag ctr: inactive; MIN6 prolif-2: inactive

How did NC(=O)C1CCN(c2nc(-c3cccc(Cl)c3)cs2)CC1 do in these assays?
MIN6 prolif-1: inactive; OPRM1-OPRD1 inv: inactive; MOR-DOR ag: inactive; HTR5A inv ctr: inactive; HTR5A ag ctr: inactive

Results for CCN(C(=O)CN1C(=S)NC(C)(C)CC1C)c1ccc(C)c(C)c1 (stereo unspecified) ?
MIN6 prolif-1: 9.3; OPRM1-OPRD1 inv: inactive; MOR-DOR ag: inactive; HTR5A inv ctr: inactive; p-CIP stab down: inactive; HTR5A ag ctr: inactive; MIN6 prolif-2: inactive

Results for O=S(=O)(c1ccccc1)N1CCN(c2cccc(Cl)c2)CC1 ?
MIN6 prolif-1: 7.2; OPRM1-OPRD1 inv: inactive; MOR-DOR ag: inactive; HTR5A inv ctr: inactive; p-CIP stab down: inactive; HTR5A ag ctr: inactive; MIN6 prolif-2: inactive

Results for O=C(c1cccc2ccccc12)n1nnc2ccccc21 ?
MIN6 prolif-1: 10; MIN6 prolif-2: inactive

Results for CN1OC[C@@H]2CN(Cc3ccc(Cl)cc3)[C@H](c3cccc(Br)c3)C[C@@H]21 ?
OPRM1-OPRD1 inv: inactive; MOR-DOR ag: inactive; HTR5A inv ctr: inactive; HTR5A ag ctr: inactive

What do the screens show for `CCN(CC)c1nc(C)nc2c1sc(=S)n2C`?
MIN6 prolif-1: 8.0; OPRM1-OPRD1 inv: inactive; MOR-DOR ag: inactive; HTR5A inv ctr: inactive; p-CIP stab down: inactive; HTR5A ag ctr: inactive; MIN6 prolif-2: inactive

What do the screens show for `CC(C)(CN1CCc2ccccc2C1)NS(=O)(=O)c1ccccc1`?
MIN6 prolif-1: 7.7; OPRM1-OPRD1 inv: inactive; MOR-DOR ag: inactive; HTR5A inv ctr: inactive; p-CIP stab down: inactive; HTR5A ag ctr: inactive; MIN6 prolif-2: inactive

What do the screens show for `CCCc1c2ccccc2nc2ccccc12`?
MIN6 prolif-1: 7.2; OPRM1-OPRD1 inv: inactive; MOR-DOR ag: inactive; HTR5A inv ctr: inactive; p-CIP stab down: inactive; HTR5A ag ctr: inactive; MIN6 prolif-2: inactive

Results for Cc1ccccc1OCC(=O)Nn1c(COc2ccccc2)nc2ccccc2c1=O ?
MIN6 prolif-1: inactive; OPRM1-OPRD1 inv: inactive; MOR-DOR ag: inactive; HTR5A inv ctr: inactive; p-CIP stab down: inactive; HTR5A ag ctr: inactive

How did CC[C@@]1(C(=O)OC)N[C@H](CN(C)C(=O)c2ccc(F)cc2)[C@@H]2C(=O)N(Cc3ccccc3)C(=O)[C@@H]21 do in these assays?
MIN6 prolif-1: inactive; OPRM1-OPRD1 inv: inactive; MOR-DOR ag: inactive; HTR5A inv ctr: inactive; HTR5A ag ctr: inactive

How did COc1ccc(OC)c(C2=Nn3c(nnc3C3CCCCC3)SC2)c1 do in these assays?
MIN6 prolif-1: 9.3; OPRM1-OPRD1 inv: inactive; MOR-DOR ag: inactive; HTR5A inv ctr: inactive; p-CIP stab down: inactive; HTR5A ag ctr: inactive; MIN6 prolif-2: inactive

Results for O=C(Cc1ccc(S(=O)(=O)N2CCOCC2)s1)OCc1ccc(Cl)cc1 ?
MIN6 prolif-1: inactive; OPRM1-OPRD1 inv: inactive; MOR-DOR ag: inactive; HTR5A inv ctr: inactive; HTR5A ag ctr: inactive

What do the screens show for `COc1ccc(CN2CCCCC2c2cccnc2)c(OC)c1C` (stereo unspecified)?
MIN6 prolif-1: 6.7; OPRM1-OPRD1 inv: inactive; MOR-DOR ag: inactive; HTR5A inv ctr: inactive; p-CIP stab down: inactive; HTR5A ag ctr: inactive; MIN6 prolif-2: inactive
